Laboratory results: PubChem BioAssay AID720513 (Broad Institute, 2013)
The whole screen tested about 2,100 compounds, of which about 480 (23%) were called active. Inconclusive results (about 5%) are left out.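 Rule for the calls: active = fitted curve reaches 40% activation at or below the top valid concentration, in every replicate test; inconclusive = replicate tests disagree on the call; inactive = the rest, including activity in the opposite direction.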 Only a sample is shown. Measured potencies and affinities stand elsewhere.

assay: activators raising PGC1a acetylation in cells, dose response, cell-based, cherry-picked samples, set 6 (AID 720513); settings: U2OS PGC1a acetylation AlphaLISA, overnight, 0 = neutral, -100 = inhibitor control; series mostly up to 19.5 µM;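 note: cells made to overexpress flag tagged PGC1a plus GCN5 acetyltransferase by viral infection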

outcome, inactive:
CC(C)NC(=O)NCC[C@@H]1CC[C@H](NS(=O)(=O)c2ccc(-c3ccccc3)cc2)[C@@H](CO)O1
COc1ccccc1NC(=O)CCC(=O)Nc1ccccc1OC
COC(=O)c1cc(Cl)c(NS(=O)(=O)c2ccccc2)cc1OC
CCn1c(=O)c2c(cnn2C)c2ccccc21
CCOc1ccc(Nc2ncnc3ccc([N+](=O)[O-])cc23)cc1
COc1ccc(-c2nc(C#N)c(NCc3ccco3)o2)cc1
CCCNC(=O)c1nnsc1S(=O)(=O)c1ccc(Cl)cc1
Cc1cc(C)c2c(=O)[nH]n(C3CCCCCC3)c2n1
O=C(C[C@H]1C[C@@H]2c3cc(NS(=O)(=O)c4ccc(F)cc4)ccc3O[C@@H]2[C@@H](CO)O1)N1CCc2ccccc2C1
O=C(C1CC1)N1C[C@@H]2N[C@H](C1)C2c1ccc(/C=C/c2ccccc2)cc1 (some centres not stated)
O=C(C(Br)=Cc1ccccc1)c1ccccc1
Cc1ccc(C(=O)OCN2C(=O)c3ccccc3C2=O)o1
CCCCC1C(=O)N(c2ccccc2)N(c2ccc(O)cc2)C1=O (configuration not stated)
O=C(Nc1nc2cc3c(cc2s1)OCCO3)c1ccncc1
C[C@@H]1CN([C@@H](C)CO)C(=O)c2cc(NS(=O)(=O)c3ccc(F)cc3)ccc2O[C@@H]1CN(C)S(=O)(=O)c1ccc(Cl)cc1
CC(C)NC(=O)Nc1ccc2c(c1)C(=O)N([C@@H](C)CO)C[C@@H](C)[C@H](CN(C)Cc1ccc(C(=O)O)cc1)OCCCC[C@H](C)O2
CCCC(=O)C1=C(O)C(C(=O)OC)C(C)(C)CC1=Nc1ccc(OC)cc1 (configuration not stated)
NC(=O)c1sc2nc3c(c(-c4cccs4)c2c1N)CCCCC3
COc1ccc(S(=O)(=O)N[C@H]2CC[C@@H](CCNC(=O)c3ccccc3F)O[C@@H]2CO)cc1
O=C(Cc1ccccc1)N1CC[C@@H]2[C@H]1c1cc(C#Cc3ccccc3)ccc1N[C@@H]2CO
CCCOC(=O)c1ccc(-n2nnnc2SCC(=O)N2CCCCC2)cc1
CN(CC(=O)Nc1ccccc1Br)C(=O)c1cccc(S(=O)(=O)NCc2ccccc2)c1
C[C@@H]1CN([C@@H](C)CO)C(=O)c2cccc(NC(=O)Nc3ccccc3)c2O[C@H]1CN(C)S(=O)(=O)c1cccs1
COc1ccc(Cl)cc1NC(=O)NCC1CCN(C(=O)OC(C)(C)C)CC1
COc1ccccc1NC(=O)Cn1c(C)cc(=O)c2cccc(OC)c21
O=C(Nc1ccc(C(F)(F)F)cc1)N1C[C@@H]2N[C@H](C1)C2c1ccc(/C=C/c2ccccc2)cc1 (some centres not stated)
O=C(Nc1ccc(C(F)(F)F)cc1)N1C[C@@H]2N[C@H](C1)C2c1ccc(-c2ccccc2)cc1 (some centres not stated)
CO[C@@H]1CN(C)C(=O)c2ccc(NS(=O)(=O)CC(F)(F)F)cc2OC[C@@H](C)N(C(=O)NC(C)C)C[C@H]1C
O=C(CNC(=O)C1CCCCC1)OCC(=O)c1ccc(Cl)s1
CCOCCc1nn2c(=O)cc(CSCC(=O)Nc3cccc(C)c3C)nc2s1
CC(C)(C)NC(=O)c1ccc(Sc2ccccc2)c([N+](=O)[O-])c1
Cc1cc(=O)[nH]c(SCC(=O)c2ccc(F)c(C)c2)n1
Cc1cccc(Oc2ccccc2NC(=O)C2=COCCO2)c1
COc1cc(CN2CCC(C(=O)NCCC(C)C)CC2)ccc1OCc1ccccc1
CCOc1ccc(-c2[nH]ncc2-c2ccc(OC)c(OC)c2)c(O)c1
CNc1ccc2ncc(-c3ccc(OC)c(OC)c3)n2n1
CC(C)(C)OC(=O)NC(Cc1ccccc1)C(=O)NCCCC(=O)O (configuration not stated)
CC(C)NC(=O)N(C)C[C@H]1OCCCC[C@@H](C)Oc2ccc(NC(=O)Nc3ccc(C(F)(F)F)cc3)cc2C(=O)N([C@H](C)CO)C[C@@H]1C
C[C@@H]1CN([C@H](C)CO)C(=O)CCCn2nncc2CO[C@H]1CN(C)C(=O)Nc1cccc(F)c1
C[C@@H]1CN([C@H](C)CO)C(=O)CCCn2cc(nn2)CO[C@H]1CN(C)C(=O)Nc1ccc(C(F)(F)F)cc1
C[C@@H]1CN([C@@H](C)CO)C(=O)c2cc(C3=CCCC3)cnc2O[C@@H]1CN(C)C(=O)Nc1cccc(F)c1
COC(=O)Cn1ccc(-c2ccc(Cl)cc2)c(C#N)c1=O
NC(=O)COC(=O)CC(NC(N)=O)c1ccc(Cl)cc1 (configuration not stated)
C[C@@H]1CN([C@H](C)CO)C(=O)CCCn2nncc2CO[C@@H]1CN(C)S(=O)(=O)c1cn(C)cn1
Cc1ccccc1C(=O)Nc1ccc(C(=O)O)cc1NC(=O)c1ccccc1C
Cc1ccc(NC2=C([N+](=O)[O-])CS(=O)(=O)C2)cc1
O=C(COC(=O)C1CC2CCCC(C1)C2=O)Nc1ccc(F)c(Cl)c1 (configuration not stated)
COc1ccccc1/C=C(/C(=O)OCC(=O)NCc1ccccc1)c1ccccc1
S=c1sc2c(Cl)ncnc2n1-c1ccccc1
CCCN(C)C[C@@H]1Oc2cc(C#C[C@H](C)O)ccc2S(=O)(=O)N([C@H](C)CO)C[C@@H]1C
Cc1ccc(C)c(C(=O)Cn2ncc(Cl)c(Cl)c2=O)c1
COc1ccc(C#Cc2ccc([C@@H]3[C@H](CO)N4CCCCN(C(=O)Nc5ccccc5)C[C@@H]34)cc2)cc1
C[C@@H]1CN([C@H](C)CO)S(=O)(=O)c2ccc(-c3cncnc3)cc2O[C@H]1CN(C)Cc1cccnc1
C[C@H]1CN([C@@H](C)CO)S(=O)(=O)c2ccc(C#CCN(C)C)cc2O[C@H]1CN(C)Cc1ccc2c(c1)OCO2
COc1ccccc1-c1ccc2c(c1)O[C@@H](CN(C)Cc1ccc3c(c1)OCO3)[C@@H](C)CN([C@H](C)CO)S2(=O)=O
C[C@H]1CN([C@@H](C)CO)S(=O)(=O)c2ccc(-c3ccccc3)cc2O[C@@H]1CN(C)Cc1cccc(F)c1
COc1cccc(-c2ccc3c(c2)O[C@H](CN(C)Cc2ccncc2)[C@@H](C)CN([C@@H](C)CO)S3(=O)=O)c1
CC(C)CC#Cc1ccc2c(c1)O[C@@H](CN(C)Cc1ccc3c(c1)OCO3)[C@H](C)CN([C@H](C)CO)S2(=O)=O
C[C@H](CO)N1C[C@H](C)[C@@H](CN(C)Cc2ccc3c(c2)OCO3)Oc2cc(-c3cccc(C(=O)N(C)C)c3)ccc2S1(=O)=O
CCCC#Cc1ccc2c(c1)O[C@@H](CN(C)Cc1ccc3c(c1)OCO3)[C@@H](C)CN([C@H](C)CO)S2(=O)=O
Cc1cccc(CC2CC(=O)N(C3CCCCC3)C2=O)c1 (configuration not stated)
CCCCn1c(=O)[nH]c(=O)c2c1nc(-c1ccc(OCCC)c(OCC)c1)n2C
Oc1ccc(-c2nc(-c3ccc(O)c(O)c3)cs2)cc1
Cc1cccc(COc2ccc(/C=C3/C(=O)N(C)C(=S)N3C)cc2)c1
COc1ccc(CCN(C)C(=O)CN2C(=O)NC3(CCCc4ccccc43)C2=O)cc1OC (configuration not stated)
O=C(Nc1cccc2c1CCCC2)c1ccccc1Br
C/C(=C\C(=O)N1CCc2ccccc21)C(=O)O
CC(C)(C)NCCC(O)c1cc(C(F)(F)F)nc2c(C(F)(F)F)cccc12 (configuration not stated)
CCN(CC)CC#CCOC(c1ccccc1)c1ccccc1
O=[N+]([O-])c1ccc(Oc2ccc(F)cc2)c2ccncc12
O=C(Nc1cc(C(F)(F)F)ccc1N1CCOCC1)c1ccccc1
COc1ccc(Br)cc1S(=O)(=O)NCc1ccccc1
O=C(O)CCCC(=O)Nc1ccc(Br)cc1C(=O)O
CC(C)[C@H]1COCCS(=O)(=O)N1Cc1ccccc1F
C[C@H](CO)N1C[C@H](C)[C@H](CN(C)S(=O)(=O)c2ccccc2C#N)OCc2cnnn2CCCC1=O
CC1CC1C(=O)N(C)CC(=O)Nc1cccc(F)c1 (configuration not stated)
CCCN(C)C[C@@H]1Oc2cc(C#CC3CCCC3)ccc2S(=O)(=O)N([C@H](C)CO)C[C@@H]1C
CCOCCCNC(=O)c1ccccc1SC
Fc1cccc(CN2C[C@@H]3N[C@H](C2)[C@@H]3c2ccc(-c3cccc(F)c3)cc2)c1
Fc1cccc(-c2ccc([C@@H]3[C@@H]4CN(Cc5nccs5)C[C@H]3N4)cc2)c1
c1csc(CNc2ncnc3ccc(-c4ccoc4)cc23)c1
CCS(=O)(=O)c1ccc2oc(Nc3ccccc3Br)nc2c1
CCN1C(=O)CCCc2ccccc21
O=C(NCC[C@@H]1CC[C@H](NS(=O)(=O)Cc2ccccc2)[C@H](CO)O1)C1CCC1
Nc1nc(Nc2ccccc2)nc2ccccc12
CC(=O)c1ccc(Nc2cc(C)nc3ccc(C)cc23)cc1
CN(C)CC(=O)N1CCCCN2[C@@H](CO)[C@H](c3ccc(/C=C/c4ccccc4)cc3)[C@@H]2C1
Cc1ccc(NC(=O)COC(=O)COc2ccc(Cl)cc2)c([N+](=O)[O-])c1
COC(=O)c1ccc(C(=O)OC)c(NC(=O)COC(=O)CCOc2ccc(C)cc2)c1
Cc1cc(C)cc(OC(=O)CS(=O)c2ccc(C(F)(F)F)cc2[N+](=O)[O-])c1 (configuration not stated)
C[C@@H]1CCCCO[C@@H](CN(C)S(C)(=O)=O)[C@H](C)CN([C@@H](C)CO)C(=O)c2cc(NC(=O)c3ccccc3)ccc2O1
COc1nc(OCCNS(=O)(=O)c2ccc(C)cc2)nc(N(C)C)n1
